Test: E. coli acrAB mutant growth effects, primary screen, E. coli filamentation inducers, strain DRC39, OD650, 48 h (AID 1179);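 further: screen aims at cell division blockers that make cells filament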
Details: E. coli DRC39 delta-acrAB growth, higher = more signal, called active from +8 up or from −8 down

z-score, inactive:
COCCOC(=O)N1C(=O)[C@@]2(c3cc(C#CCC(C(=O)OC)C(=O)OC)ccc31)[C@H](C(N)=O)[C@H]1C(=O)O[C@H](c3ccccc3)[C@H](c3ccccc3)N1[C@@H]2c1ccccc1OCCO 1.42
C=C(COC)/C(=C/C[C@@H](OC(C)=O)c1cccc(OCCO)c1)c1cnc2ccccc2c1 -0.303
CC(C)[Si](C#Cc1ccccc1)(O[C@H](c1ccccc1)c1cn(Cc2ccccc2)nn1)C(C)C 0.79
C[C@]1(C(=O)O)c2ccccc2C(=O)N(Cc2cc(C(F)(F)F)cc(C(F)(F)F)c2)[C@H]1c1ccc(CO)cc1 -0.515
[N-]=[N+]=NCc1ccccc1[C@H]1OC(c2ccc(OCCCO)cc2)=N[C@@]1(CCS(=O)(=O)c1ccccc1)C(=O)NCCN1CCOCC1 -0.35
C=CC[C@@]1(C(=O)NCCCOC)N=C(c2ccc(OCCCO)cc2)O[C@@H]1c1ccccc1CN=[N+]=[N-] 0.831
CC(=O)NCCCC[C@@H]1NC(=O)[C@H]2C[C@@H](C(=O)O)[C@@H](c3cccc(OCCO)c3)N2C1=O 0.0133
C=CCNC(=O)[C@H]1[C@@H]2C(=O)O[C@@H](c3ccccc3)[C@@H](c3ccccc3)N2[C@@H](c2ccc(O)cc2)[C@]12C(=O)Nc1ccccc12 0.975
Cc1ccc(S[C@]2(C(=O)NC(C)C)CC(=O)N(Cc3ccccc3)[C@@H]2c2ccc(CO)cc2I)cc1 0.494
COC(=O)c1ccc(OC)c(/C=C\CC(OC(=O)c2ccncc2)c2ccccc2)c1 (stereo not given) 1.49
COc1ccc([Si](C)(C)[C@H]2[C@H](CC(=O)N(CCO)Cc3ccccc3)O[C@@]3(C(=O)N(Cc4ccc(N5C(=O)c6cccc7cccc5c67)cc4)c4ccccc43)[C@@H]2C)cc1 -1.02
C=C(C)C1CN([C@H](CO)c2ccccc2)C(=O)/C1=C\c1ccccc1 (stereo not given in full) -0.719
C[N+](C)(C)CCCC[C@@H]1NC(=O)[C@H]2C[C@@H](C(=O)NCCCCCN)[C@@H](c3ccc(O)cc3)N2C1=O 0.751
CC(=O)NCCCC[C@@H]1NC(=O)[C@H]2C[C@@H](C(=O)NCCCCCN)[C@@H](c3ccc(O)cc3)N2C1=O -0.696
O=C1c2ccccc2[C@](Cc2ccccc2I)(C(=O)NCCN2CCOCC2)[C@H](c2ccc(CO)cc2)N1Cc1ccccc1C(F)(F)F -0.46
CCOC(=O)C[C@H]1[C@H](OC(=O)c2ccc(-c3ccccc3)cc2)[C@@H](NC(=O)c2ccc(-c3ccccc3)cc2)c2cc(OCCCO)ccc2N1C(=O)c1ccccc1 -0.331
COC(=O)C1=CC(CCCO)=CC(c2ccc(CN3CCCC3)cc2)N(C)C=C1C(=O)OC (stereo not given) 1.32
CCCC1(C(=O)OC)C=C2C(=C(C(C)C)C(=O)C2C)CN1 (stereo not given) 0.0752
C=CCOC(=O)[C@H]1[C@@H]2C(=O)O[C@@H](c3ccccc3)[C@@H](c3ccccc3)N2[C@@H](c2ccc(OCCOC(=O)[C@H]3C[C@H]4C(=O)NCC(=O)N4[C@H]3c3cccc(OCCO)c3)cc2)[C@]12C(=O)Nc1ccc(I)cc12 0.765
C=CCNC(=O)[C@H]1[C@@H]2C(=O)O[C@@H](c3ccccc3)[C@@H](c3ccccc3)N2[C@@H](c2ccc(O)cc2)[C@]12C(=O)N(C(=O)OCCOC)c1ccc(C#Cc3ccc(OC)cc3)cc12 -0.844
CS(=O)(=O)CCOC(=O)C1=CC(CCCO)=CC(C2CC2)N(Cc2sc3ccccc3c2Cl)C=C1C(=O)OCCS(C)(=O)=O (stereo not given) 0.156
CC(C)(C)OC(=O)CC[C@@]1(C(=O)N2CCOCC2)N=C(c2ccc(OCCCO)cc2)O[C@@H]1c1ccccc1CN=[N+]=[N-] -0.0909
CN1C(=O)C2C=CC(C(O)c3ccc(I)cc3)N(N(c3ccccc3)c3ccccc3)C2C1=O (stereo not given) -0.105
CC(C)(C)OC(=O)N1[C@@H](C=C(Br)Br)COC1(C)C 0.6
CCCN1C(=O)[C@@]2(c3ccc([N+](=O)[O-])cc3)CC(=O)N(C3CCCCC3)[C@@H]2c2ccc(CO)cc21 -1.27
C=CCNC(=O)[C@H]1[C@@H]2C(=O)O[C@@H](c3ccccc3)[C@@H](c3ccccc3)N2[C@@H](c2ccc(OCCO)cc2)[C@]12C(=O)N(C(=O)OCCOC)c1ccc(C#CCC(C(=O)OC)C(=O)OC)cc12 0.475
CN1C(=O)C2C=CC(C(O)COCc3ccccc3)N(Nc3ccc([N+](=O)[O-])cc3[N+](=O)[O-])C2C1=O (stereo not given) -0.445
COC(=O)C1=CC(c2ccc(CO)cc2)=CC(C2CC2)N(Cc2cc3c(cc2Br)OCO3)C=C1C(=O)OC (stereo not given) -0.0391
C=CC[C@H](O)c1ccc(O)c(F)c1 0.0282
COc1ccc(C(O)C2C=CC3C(=O)N(c4ccccc4)C(=O)C3N2Nc2ccccc2F)c2ccccc12 (stereo not given) -0.617
C=C(COC)C(=O)CC[C@@H](OC(=O)c1ccccc1-c1ccccc1C(=O)O)c1ccccc1OCCO -0.129
COC(=O)C(CC#Cc1ccc2c(c1)[C@]1(C(=O)N2)[C@H](C(=O)N2CCCCCCC2)[C@H]2C(=O)O[C@H](c3ccccc3)[C@H](c3ccccc3)N2[C@@H]1c1ccc(OCCO)cc1)C(=O)OC -0.878
C[C@H]1C2[C@H](Cc3ccccc3)NC(=O)[C@]23C(=O)N[C@@H](Cc2ccccc2)C(=O)N2CCC[C@H]2C(=O)NC/C=C/CC/C=C/C3[C@@H]2O[C@]12C (stereo not given in full) -0.882
CCCC[C@@H](O)C1=C(C)Cn2c(=O)n(-c3ccccc3)c(=O)n2[C@H]1CO 0.715
CC(C)c1ccc(NN2C(C(O)C3CCCCC3)C=CC3C(=O)N(c4ccccc4)C(=O)C32)cc1 (stereo not given) 0.51

Reference: PubChem BioAssay
